Assay outcomes from PubChem.
RORgamma inh: inhibitors of mouse ROR gamma transcriptional activity; Drosophila S2 Gal4-RORgamma UAS-luciferase reporter, 20 h; Potency, µM (top dose mostly 53.6 µM), for the others: at the highest dose activity change, negative = inhibition, hits mostly inhibitors; P51450; AID 2551; 310,000 tested, 5.4% active; note: % is set by controls: 0 for no effect and ±100 for the full control effect; nearly all actives have a fitted effect of over 60% in size
Target sequence (P51450 whole entry, looked up, the tested form may be a part): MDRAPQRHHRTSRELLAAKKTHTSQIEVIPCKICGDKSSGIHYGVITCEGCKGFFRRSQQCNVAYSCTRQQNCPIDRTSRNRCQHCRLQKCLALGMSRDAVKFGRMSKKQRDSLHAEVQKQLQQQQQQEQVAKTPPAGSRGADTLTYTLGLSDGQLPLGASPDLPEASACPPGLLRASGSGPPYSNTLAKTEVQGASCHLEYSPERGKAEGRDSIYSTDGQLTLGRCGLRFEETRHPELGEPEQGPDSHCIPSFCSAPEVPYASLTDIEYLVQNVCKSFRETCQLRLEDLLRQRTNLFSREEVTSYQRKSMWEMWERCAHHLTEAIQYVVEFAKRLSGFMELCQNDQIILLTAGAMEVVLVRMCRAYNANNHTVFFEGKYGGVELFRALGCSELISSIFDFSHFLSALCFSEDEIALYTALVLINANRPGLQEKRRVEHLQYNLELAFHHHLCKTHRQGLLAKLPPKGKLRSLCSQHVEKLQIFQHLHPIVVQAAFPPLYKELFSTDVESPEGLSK
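Using a luciferase readout, inhibitors were identified by reduced reporter activity in Drosophila cells coexpressing a copper-inducible Gal4–ROR gamma fusion and UAS-driven Photinus luciferase, incubated 20 hr after 700 uM copper sulfate.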
GLP1R cytotox: cytotoxicity counter-screen for GLP-1 receptor inverse agonists. HEK293 cAMP-luciferase reporter cells, luminescence, 24 h. Potency, µM (titrated, usually from 38.3 µM), inactives show at the top dose activity change, negative = inhibition, usual class: inhibitors. 410,000 tested, 0.13% active;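 note: loss of luciferase light is scored as toxicity; % is set by controls: 0 for no effect and ±100 for the full control effect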
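Compound-treated cells are incubated 24 hr at 37 deg C under 5% CO2 after a 12 hour attachment period, then luciferase detection reagent is added and luminescence is measured following 12 min at room temperature; lowered signal indicates toxicity.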
VP16 counter: counter-screen for ROR gamma inhibitors: Gal4-VP16 reporter | Drosophila S2 Gal4-VP16 UAS-luciferase, luminescence, 20 h | Potency, µM (highest dose often 53.6 µM), for the others: at the highest dose activity, negative = inhibition, hits mostly inhibitors | 310,000 tested, 3.5% active;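 note: Gal4-VP16 expression switched on by copper sulfate through the metallothionein promoter; % is set by controls: 0 for no effect and ±100 for the full control effect; nearly all actives have a fitted effect of over 50% in size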
GLP-1R agonist: GLP-1 receptor (human) agonism | P43220 | HEK293 GLP-1R CRE-luciferase, luminescence, 4-6 h; cells express a hypersensitive GLP-1R form | Potency, µM (series often up to 45.6 µM), without a hit: at the highest dose activation, most hits filed as activators | 380,000 tested, 0.007% active | AID 624172; note: % of control where 0% means no effect
GLP-1R inv ag: inverse agonists of human GLP-1 receptor. Potency, µM (top dose mostly 38.3 µM), for the others: top-dose activity change, negative = inhibition, actives largely listed as inhibitors. 410,000 tested, 1.6% active. HEK293 GLP-1R CRE-luciferase, luminescence, 24 h; GLP-1R form is constitutively active; note: % is set by controls: 0 for no effect and ±100 for the full control effect; nearly all actives have a fitted effect of over 55% in size
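Using stably transfected HEK293 (constitutively active GLP-1R, cAMP-luciferase reporter), compounds were incubated 24 hr and luciferase measured by luminescence.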
Active calls of the source: *; ? = inconclusive; · = not tested or not shown; [ ] = another dose, or the depositor's remark. Sampled rows, rich in hits. Any-hit rate of the full collection: about 5.9%. Calls come from the whole dose curve; as a rule, active = well fitted curve in the direction sought with a large enough effect; inconclusive = small, poorly fitted or top-dose-only effect, or another doubt; inactive = no such curve, though single readings can be large; an effect the other way counts as inactive or inconclusive. Potency is the fitted concentration of half-maximal effect.

SMILES	RORgamma inh	GLP1R cytotox	VP16 counter	GLP-1R agonist	GLP-1R inv ag
CC(C)c1ccc(C2Sc3ccccc3NC3=C2C(=O)c2ccccc23)cc1 (stereo not given)	·	-22%	·	·	8.9µM*
Cc1cc(C(=O)Nc2ccc(N3CCOCC3)c(Cl)c2)c(C)o1	3.2µM*	-16%	-24%	1%	-24%
COc1ccc(CCC(=O)NNC(=S)NCc2ccc(F)cc2)cc1	7.9µM*	-1%	-19%	-2%	?
C/C(=N\NC(N)=S)c1ccc(Cl)s1	1.4µM*	?	5µM*	11%	3.2µM*
Cc1oc(-c2ccccc2)nc1CNC(=O)Nc1ccccc1	·	0%	·	·	?
CC(CCc1ccccc1)NC(=O)c1ccc(NC(=O)c2ccccc2)cc1 (stereo not given)	2.8µM*	-19%	?	15%	3%
Cc1nc2sccn2c(=O)c1S(=O)(=O)Nc1ccc(N2CCOCC2)c(Cl)c1	?	4%	-29%	1%	27%
COc1ccc(-c2nc3cnc(OC)nc3n(-c3ccccc3)c2=O)cc1	4%	·	-5%	·	·
COc1cc(OC)c(N(C)C(=O)CSc2c3c(nc4ccc(Cl)cc24)CCCC3)cc1Cl	·	-8%	·	·	?
Fc1ccc(C(CCCn2nnc(-c3cccnc3)n2)c2ccc(F)cc2)cc1	-22%	-9%	?	-2%	10µM*
CC(C)Oc1ccc(C(=O)Nc2nnc(SCC(=O)N3CCOCC3)s2)cc1	3.2µM*	-12%	1.8µM*	-14%	?
COc1cccc(Nc2ncc3nc(C)c(=O)n(CCC#N)c3n2)c1	26%	·	1%	·	·
Cc1ccc(C)c(Cn2c(C(C)NC(=O)c3ccc(F)cc3)nc3ccccc32)c1 (stereo not given)	·	0%	·	·	-2%
O=C(Nc1ccc(-c2nc3ccccc3s2)c(OC(=O)c2ccccc2)c1)c1ccccc1	1.3µM*	-5%	-20%	1%	42%
Cc1ccc(NC(=O)CN2C(=O)CSc3ccc(S(=O)(=O)N4CCCCC4)cc32)cc1	17%	8%	3%	-1%	5µM*
CN(C)c1cc(N/N=C/c2ccc(Cl)cc2)nc(N(C)C)n1	-17%	?	-10%	-1%	2.5µM*
CC(=O)c1ccc(NC(=S)NC(=O)c2c(Cl)c(C)nn2C)cc1	?	12%	-14%	4%	18%
COc1ccccc1C(=O)NC(=S)Nc1ccc(N2CCOCC2)c(Cl)c1	-31%	9%	?	7%	3%
CCOC(=O)c1c(NC(=O)CSc2cn(CCNC(=O)c3ccccc3OC)c3ccccc23)sc2c1CCCC2	·	2%	·	-1%	-23%
O=C(c1ccccc1)c1ccc(-c2ccc(O)cc2)cc1	3.5µM*	7%	18µM*	7%	?
Cc1c(Cl)cccc1NC(=O)CCS(=O)(=O)c1cccc2nsnc12	·	4%	·	-1%	11%
Nc1nc(SCC(=O)Nc2cccc(S(=O)(=O)N3CCCCCC3)c2)n[nH]1	31%	4%[7.66 µM]	-2%	0%	0%[7.66 µM]
S=C(NCCNCc1ccccc1)NC1CCCCC1	4µM*	·	?	·	·
CC(C)c1ccc(/C=N/n2c(COc3ccccc3)n[nH]c2=S)cc1	?	-10%	10µM*	19%	?
CC(C)(C)C1CCc2onc(C(=O)Nc3sc4c(c3C(N)=O)CCCC4)c2C1 (stereo not given)	·	-6%	·	·	5%
SMILES	RORgamma inh	GLP1R cytotox	VP16 counter	GLP-1R agonist	GLP-1R inv ag
COCCOCCn1c(/C=C/c2ccccc2)nc2ccccc21	11µM*	-2%	?	11%	?
CCn1cc(CN2CCN(Cc3ccccc3)C(CCO)C2)c2ccccc21 (stereo not given)	-20%	-23%	-2%	0%	10µM*
CC(C)NC(=O)NNC(=O)Cn1nnc(-c2cccc(Cl)c2Cl)n1	32µM*	0%	-30%	6%	1%
COc1ccc(-c2noc(-c3cc(C(C)C)[nH]n3)n2)cc1	·	-12%	·	·	?
CCOC(=O)c1c(NC(=O)C(C)Sc2cn(CCNC(=O)c3ccc(OC)cc3)c3ccccc23)sc2c1CCC2 (stereo not given)	·	2%	·	0%	8%
CCOC(=O)N1CCN(C(=O)c2ccc3c(=O)n(Cc4ccc(Cl)cc4)c(=S)[nH]c3c2)CC1	5.6µM*	-17%	?	1%	2µM*
COc1ccc(-c2nc(N3CCCCCC3)sc2C(=O)c2ccccc2)cc1	-17%	29%	-2%	5%	2µM*
COc1ccc(CNC(=S)Nc2cccc(Cl)c2)cc1	·	?	·	3%	?
CCCCN1C(=O)C(O)(c2ccccc2)c2cc(Br)ccc21 (stereo not given)	-32%	-5%	-19%	15%	13µM*
O=C(CC(Nc1ccc(Cl)cc1)C(=O)O)c1ccccc1 (stereo not given)	5µM*	-9%	5µM*	-6%	5%
Cc1cc(C(=O)COC(=O)c2ccc[nH]c2=O)c(C)n1-c1ccccc1F	?	6%	?	-6%	-22%
COc1cc(NC(=O)CSc2nc3nc(C)c(Cc4ccccc4Cl)c(C)n3n2)cc(OC)c1	·	-22%	·	·	-76%
COc1ccccc1N1CCN(c2ncnc3c2c(-c2ccccc2)cn3-c2cccc(C)c2)CC1	·	-3%	·	·	11%
CN(C)C(=O)n1nnnc1Cc1ccc(-c2ccccc2)cc1	2%	·	-7%	·	·
CCOC(=O)c1c(N)sc(C(=O)Nc2ccc3c(c2)OCO3)c1C	?	?	5.6µM*	-11%	5.6µM*
Cc1cccc(C(=O)NCC(=O)NC(C)CCc2ccccc2)c1 (stereo not given)	0%	-9%	7%	-4%	?
O=C(Nc1nnc(-c2ccc3c(c2)CCCC3)o1)c1ccccc1Cl	1.3µM*	?	0.79µM*	-5%	?
Cc1[nH]nc2c1C(c1ccc(-c3ccccc3C#N)o1)C(C#N)=C(N)O2 (stereo not given)	8.9µM*	-19%	?	-6%	-6%
CCOC(=O)Cc1csc(NC(=O)Cc2ccc(Cl)cc2)n1	44%	-7%	-12%	9%	?
Cc1cnc(CNc2ncncc2-c2ccccc2C(F)(F)F)cn1	2%	·	-5%	·	·
Cc1ccc(C(=O)CSc2nnc3ccc4ccccc4n23)cc1	·	6%	·	·	-5%
O=C(CCC1CCCCC1)NCCN1C2=NC[C@@H](Cc3ccccc3)N2C[C@H]1Cc1ccc(O)cc1	10µM*	?	8.9µM*	-1%	?
CCCCOCC(O)CCc1n[nH]c(=S)n1-c1ccccc1 (stereo not given)	-45%	2%	-6%	7%	14%
